Seven sequences from article PMC7862700, “An all-to-all approach to the identification of sequence-specific readers for epigenetic DNA modifications on cytosine” can be followed below.

Common to all, as to test: DAPPL (digital affinity profiling via proximity ligation, sequencing); 10 mM Tris-HCl pH 7.5, 50 mM NaCl, 1 mM DTT, 4% glycerol, room temperature, 30 min; GST-TFs on glutathione beads, 16-mer random dsDNA library, 0.1% formaldehyde crosslink after washing; high values mean tight binding
Settings in all cases: protein: recombinant; tags: N-terminal GST; dsDNA, one strand shown

The target in assay [1] is T1, FLI1 (Homo sapiens, UniProt Q01543 1-452).
T1 sequence: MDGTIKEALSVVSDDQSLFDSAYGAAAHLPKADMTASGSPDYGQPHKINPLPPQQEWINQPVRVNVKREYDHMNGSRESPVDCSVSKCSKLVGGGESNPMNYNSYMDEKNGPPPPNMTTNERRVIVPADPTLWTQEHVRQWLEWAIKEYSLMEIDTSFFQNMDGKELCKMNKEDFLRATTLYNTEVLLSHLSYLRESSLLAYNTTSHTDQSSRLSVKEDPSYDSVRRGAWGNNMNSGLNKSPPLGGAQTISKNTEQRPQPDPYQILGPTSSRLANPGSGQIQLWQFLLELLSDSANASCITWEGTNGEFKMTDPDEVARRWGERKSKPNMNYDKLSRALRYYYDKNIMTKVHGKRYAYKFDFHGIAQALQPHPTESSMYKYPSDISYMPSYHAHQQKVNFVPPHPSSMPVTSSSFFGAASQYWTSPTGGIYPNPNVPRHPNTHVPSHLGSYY
The method in brief:
(§1)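 Binding signal is each hexamer's read frequency for a factor divided by its frequency in the tag-only sample. The factors were GST-fused human transcription factors from yeast, captured on glutathione beads, DNA-barcoded and pooled with that sample. Pools were incubated with 200 nmole of a random double-stranded 16-mer DNA library in Tris/NaCl/DTT/glycerol buffer at room temperature for 30 min, then washed, crosslinked with 0.1% formaldehyde, proximity-ligated with BsaI/T4 ligase (1 h, 37 °C), PCR-amplified and sequenced on an Illumina NextSeq500.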

In assay [2] the target is T2, ELK1 (Homo sapiens, UniProt P19419 1-428).
T2 sequence: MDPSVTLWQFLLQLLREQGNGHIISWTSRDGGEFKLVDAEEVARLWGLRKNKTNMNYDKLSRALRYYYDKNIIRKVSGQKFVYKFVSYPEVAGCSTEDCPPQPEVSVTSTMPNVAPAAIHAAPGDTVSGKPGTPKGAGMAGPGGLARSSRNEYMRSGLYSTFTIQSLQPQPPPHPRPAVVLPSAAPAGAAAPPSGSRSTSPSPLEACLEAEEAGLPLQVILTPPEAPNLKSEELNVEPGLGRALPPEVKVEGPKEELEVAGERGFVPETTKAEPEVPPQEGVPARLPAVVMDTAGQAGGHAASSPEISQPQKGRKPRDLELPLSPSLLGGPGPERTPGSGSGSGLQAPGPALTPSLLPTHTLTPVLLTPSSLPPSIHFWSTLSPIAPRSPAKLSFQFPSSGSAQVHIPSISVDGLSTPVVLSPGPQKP
The procedure, abridged:
as §1

The target of assay [3] is T3, GABPA (Homo sapiens, UniProt Q06546 1-454).
T3 sequence: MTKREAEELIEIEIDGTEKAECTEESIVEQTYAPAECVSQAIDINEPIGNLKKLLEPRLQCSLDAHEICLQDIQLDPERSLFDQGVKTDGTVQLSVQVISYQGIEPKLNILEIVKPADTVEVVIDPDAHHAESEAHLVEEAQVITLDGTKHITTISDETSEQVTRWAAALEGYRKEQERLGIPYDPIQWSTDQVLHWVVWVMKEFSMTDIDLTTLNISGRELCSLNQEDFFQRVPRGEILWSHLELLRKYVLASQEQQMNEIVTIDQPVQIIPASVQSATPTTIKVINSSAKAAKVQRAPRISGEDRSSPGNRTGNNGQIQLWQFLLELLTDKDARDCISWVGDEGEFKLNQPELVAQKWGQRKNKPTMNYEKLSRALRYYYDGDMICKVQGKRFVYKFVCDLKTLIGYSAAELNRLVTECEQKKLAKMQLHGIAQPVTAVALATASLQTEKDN
The procedure, abridged:
as §1

Assay [4] concerns the target T4, ERG (Homo sapiens, UniProt P11308 1-479).
T4 sequence: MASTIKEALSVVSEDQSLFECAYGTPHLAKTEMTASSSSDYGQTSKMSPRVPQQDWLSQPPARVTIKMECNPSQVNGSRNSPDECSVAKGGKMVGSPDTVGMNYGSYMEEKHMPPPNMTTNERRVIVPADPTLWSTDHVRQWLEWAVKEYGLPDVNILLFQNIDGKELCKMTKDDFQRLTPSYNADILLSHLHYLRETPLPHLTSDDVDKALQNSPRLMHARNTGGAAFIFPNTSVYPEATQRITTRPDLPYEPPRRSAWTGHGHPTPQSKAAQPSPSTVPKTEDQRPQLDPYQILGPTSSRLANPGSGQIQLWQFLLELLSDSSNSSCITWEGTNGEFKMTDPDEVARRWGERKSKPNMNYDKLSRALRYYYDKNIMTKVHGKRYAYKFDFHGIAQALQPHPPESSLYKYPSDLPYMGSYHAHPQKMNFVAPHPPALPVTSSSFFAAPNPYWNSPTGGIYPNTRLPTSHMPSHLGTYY
The procedure, abridged:
as §1

For assay [5], the target named is ELF1 (Homo sapiens, UniProt P32519 1-619). The procedure, abridged:
as §1

Assay [6] has as its target T5, EHF (Homo sapiens, UniProt Q9NZC4 1-300).
T5 sequence: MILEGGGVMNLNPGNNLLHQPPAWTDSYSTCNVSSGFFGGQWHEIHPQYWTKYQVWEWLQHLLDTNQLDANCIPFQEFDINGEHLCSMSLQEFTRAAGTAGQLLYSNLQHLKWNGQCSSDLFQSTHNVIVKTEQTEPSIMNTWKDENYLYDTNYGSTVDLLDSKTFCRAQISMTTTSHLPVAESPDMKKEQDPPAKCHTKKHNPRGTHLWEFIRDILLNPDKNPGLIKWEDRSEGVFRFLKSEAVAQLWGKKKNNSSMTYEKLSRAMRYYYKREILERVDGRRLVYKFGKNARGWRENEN
The method in brief: as §1

Assay [7] addresses SPI1 (Homo sapiens, UniProt P17947 1-270). The method in brief: as §1
Assay [8] deals with SPIB (Homo sapiens, UniProt Q01892 1-262). The procedure, abridged: as §1
SPIB, sequence (Q01892 whole entry): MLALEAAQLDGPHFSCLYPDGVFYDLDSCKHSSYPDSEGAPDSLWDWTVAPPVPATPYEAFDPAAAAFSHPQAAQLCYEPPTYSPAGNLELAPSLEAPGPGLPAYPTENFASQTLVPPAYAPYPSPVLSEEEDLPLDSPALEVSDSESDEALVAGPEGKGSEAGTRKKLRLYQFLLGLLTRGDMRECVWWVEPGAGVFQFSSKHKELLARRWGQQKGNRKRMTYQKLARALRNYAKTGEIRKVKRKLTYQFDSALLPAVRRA
Assay [9] deals with T6, ELK3 (Homo sapiens, UniProt P41970 1-407).
T6 sequence: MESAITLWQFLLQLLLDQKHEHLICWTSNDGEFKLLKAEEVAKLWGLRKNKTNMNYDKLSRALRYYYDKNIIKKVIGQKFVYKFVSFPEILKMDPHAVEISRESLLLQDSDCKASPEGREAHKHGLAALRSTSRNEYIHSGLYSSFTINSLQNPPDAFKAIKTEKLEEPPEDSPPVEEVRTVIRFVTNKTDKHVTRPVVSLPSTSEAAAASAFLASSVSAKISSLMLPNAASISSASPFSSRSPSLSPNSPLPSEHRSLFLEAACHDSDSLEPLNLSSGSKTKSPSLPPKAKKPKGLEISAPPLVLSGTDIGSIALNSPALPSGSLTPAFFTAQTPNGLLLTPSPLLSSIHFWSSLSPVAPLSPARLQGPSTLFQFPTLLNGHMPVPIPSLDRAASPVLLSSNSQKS
The procedure, abridged:
as §1

ELF1, sequence (P32519 whole entry): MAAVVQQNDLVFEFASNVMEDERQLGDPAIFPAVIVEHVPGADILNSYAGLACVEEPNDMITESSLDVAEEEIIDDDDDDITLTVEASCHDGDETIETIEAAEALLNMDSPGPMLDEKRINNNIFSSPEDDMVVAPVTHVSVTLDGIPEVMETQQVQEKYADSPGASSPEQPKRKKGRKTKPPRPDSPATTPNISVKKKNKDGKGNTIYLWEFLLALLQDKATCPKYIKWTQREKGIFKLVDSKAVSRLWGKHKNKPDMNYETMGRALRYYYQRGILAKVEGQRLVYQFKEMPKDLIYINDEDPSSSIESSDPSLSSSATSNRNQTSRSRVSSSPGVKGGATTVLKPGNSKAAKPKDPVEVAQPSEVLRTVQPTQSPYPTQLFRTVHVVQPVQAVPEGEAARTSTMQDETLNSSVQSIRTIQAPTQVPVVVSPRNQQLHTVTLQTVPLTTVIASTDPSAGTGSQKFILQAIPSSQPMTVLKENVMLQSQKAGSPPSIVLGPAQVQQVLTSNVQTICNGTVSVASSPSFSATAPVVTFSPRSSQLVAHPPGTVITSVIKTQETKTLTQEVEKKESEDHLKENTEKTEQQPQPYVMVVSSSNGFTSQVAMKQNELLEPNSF

Regarding GCATTT, the binding signal is 1.38 fold enrichment (6-mer frequency, TF over GST control) in assay [1]; 1.38 fold enrichment (6-mer frequency, TF over GST control) in [2]; 1.36 fold enrichment (6-mer frequency, TF over GST control) in assay [3]; 1.3 fold enrichment (6-mer frequency, TF over GST control) in [4]; 1.33 fold enrichment (6-mer frequency, TF over GST control) in assay [5]; 1.37 fold enrichment (6-mer frequency, TF over GST control) in [6]. In addition, the binding signal in assay [7] is 1.58 fold enrichment (6-mer frequency, TF over GST control); in assay [8], 1.38 fold enrichment (6-mer frequency, TF over GST control); in assay [9] it was 1.4 fold enrichment (6-mer frequency, TF over GST control).

On to GCCTCT, for which the binding signal is 1.39 fold enrichment (6-mer frequency, TF over GST control) in [1]; 1.38 fold enrichment (6-mer frequency, TF over GST control) in [2]; 1.37 fold enrichment (6-mer frequency, TF over GST control) in [3]; 1.35 fold enrichment (6-mer frequency, TF over GST control) in assay [4]; 1.36 fold enrichment (6-mer frequency, TF over GST control) in [5]; 1.29 fold enrichment (6-mer frequency, TF over GST control) in [6]. In addition, the binding signal is 1.31 fold enrichment (6-mer frequency, TF over GST control) in assay [7]; 1.42 fold enrichment (6-mer frequency, TF over GST control) in assay [8]; 1.32 fold enrichment (6-mer frequency, TF over GST control) in [9].

TTACTT: the binding signal in [1] was 1.44 fold enrichment (6-mer frequency, TF over GST control); in [2] it was 1.53 fold enrichment (6-mer frequency, TF over GST control); in assay [3] it was 1.44 fold enrichment (6-mer frequency, TF over GST control); in assay [4], 1.44 fold enrichment (6-mer frequency, TF over GST control); in assay [5] it was 1.53 fold enrichment (6-mer frequency, TF over GST control); in [6] it was 1.58 fold enrichment (6-mer frequency, TF over GST control). In addition, the binding signal was 1.59 fold enrichment (6-mer frequency, TF over GST control) in assay [7]; 1.58 fold enrichment (6-mer frequency, TF over GST control) in assay [8]; 1.64 fold enrichment (6-mer frequency, TF over GST control) in assay [9].

For the sequence ATGCAT, the binding signal in assay [1] was 1.21 fold enrichment (6-mer frequency, TF over GST control); in [2], 1.21 fold enrichment (6-mer frequency, TF over GST control); in assay [3] it was 1.22 fold enrichment (6-mer frequency, TF over GST control); in assay [4], 1.16 fold enrichment (6-mer frequency, TF over GST control); in assay [5], 1.16 fold enrichment (6-mer frequency, TF over GST control); in assay [6], 1.22 fold enrichment (6-mer frequency, TF over GST control). Also, the binding signal in assay [7] is 1.18 fold enrichment (6-mer frequency, TF over GST control); in assay [8] it was 1.19 fold enrichment (6-mer frequency, TF over GST control); in assay [9], 1.29 fold enrichment (6-mer frequency, TF over GST control).

Turning to CCTTGC, the binding signal is 1.31 fold enrichment (6-mer frequency, TF over GST control) in assay [1]; 1.28 fold enrichment (6-mer frequency, TF over GST control) in assay [2]; 1.33 fold enrichment (6-mer frequency, TF over GST control) in assay [3]; 1.2 fold enrichment (6-mer frequency, TF over GST control) in assay [4]; 1.45 fold enrichment (6-mer frequency, TF over GST control) in assay [5]; 1.28 fold enrichment (6-mer frequency, TF over GST control) in [6]. In addition, the binding signal was 1.27 fold enrichment (6-mer frequency, TF over GST control) in assay [7]; 1.24 fold enrichment (6-mer frequency, TF over GST control) in assay [8]; 1.16 fold enrichment (6-mer frequency, TF over GST control) in assay [9].

As for TTCGCT, the binding signal in assay [1] was 1.19 fold enrichment (6-mer frequency, TF over GST control); in [2] it was 1.17 fold enrichment (6-mer frequency, TF over GST control); in assay [3] it was 1.32 fold enrichment (6-mer frequency, TF over GST control); in [4], 1.28 fold enrichment (6-mer frequency, TF over GST control); in [5], 1.18 fold enrichment (6-mer frequency, TF over GST control); in assay [6], 1.07 fold enrichment (6-mer frequency, TF over GST control). The binding signal is 1.16 fold enrichment (6-mer frequency, TF over GST control) in assay [7]; 1.47 fold enrichment (6-mer frequency, TF over GST control) in assay [8]; 1.45 fold enrichment (6-mer frequency, TF over GST control) in assay [9].

On to TTTTGC, for which the binding signal in assay [1] was 1.51 fold enrichment (6-mer frequency, TF over GST control); in assay [2], 1.39 fold enrichment (6-mer frequency, TF over GST control); in assay [3], 1.38 fold enrichment (6-mer frequency, TF over GST control); in [4], 1.26 fold enrichment (6-mer frequency, TF over GST control); in [5], 1.42 fold enrichment (6-mer frequency, TF over GST control); in [6], 1.28 fold enrichment (6-mer frequency, TF over GST control). The binding signal in assay [7] is 1.43 fold enrichment (6-mer frequency, TF over GST control); in assay [8] it was 1.45 fold enrichment (6-mer frequency, TF over GST control); in assay [9], 1.42 fold enrichment (6-mer frequency, TF over GST control).
